Assay outcomes (PubChem)
RN4220 kill = S. aureus RN4220 growth inhibition. OD600, 16 h. inhibition, % (test concentration not listed). 330,000 compounds, 0.33% hits; in the data active = inhibition above about 85%;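 also: plate controls were untreated cells for no effect and reference antibiotic for full effect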
ugtP null kill = kills S. aureus RN4220 lacking UgtP | S. aureus RN4220 ugtP deletion, OD600 growth, 16 h | 330,000 compounds, 0.54% hits | growth inhibition, % (concentration not given with the values); in the data active = growth inhibition above about 68%;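 also: plate controls were untreated wells for no effect and antibiotic for full effect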
PfHsp40 rescue = rescue of PfHsp40-mediated yeast toxicity. S. cerevisiae expressing PfHsp40, growth rescue, ATP luminescence. growth rescue, % at 12.5 µM. 340,000 compounds, 0.68% hits. AID 504582; in the data active = growth rescue above about 28%, passing the limit was not always enough; inconclusive = no clear call, values can overlap the other calls;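 also: yeast W303a lacking pdr1 and pdr3 grown in galactose medium; growth measured after three days at 30 °C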
PrP 5UTR inh = inhibition of PrP 5' UTR reporter expression | cell-based PrP 5' UTR mRNA reporter, plate reader | inhibition, % (no concentration beside the values) | 340,000 compounds, 0.35% hits | AID 488862; in the data active = inhibition above about 52%; also: 0 = median of the neutral control wells
Yp Topo-I inh = Y. pestis Topo-I inhibition via cleavage products; 360,000 compounds, 0.064% hits; AID 504884; activity, % at 10 µM; Y. pestis Topo-I cleavage product accumulation, plate reader; in the data active = activity above about 50%, passing the limit was not always enough; inconclusive = no clear call, values can overlap the other calls
BJeLR lethal = kills HRASV12-expressing BJeLR cells; AID 1554; 300,000 compounds, 0.17% hits; BJeLR (HRASV12) viability, CellTiter-Glo ATP luminescence, 48 h; inhibition, % (test concentration not listed); in the data active = inhibition above about 50%; inconclusive = no clear call, values can overlap the other calls
The depositor's hits bear a star; ? = inconclusive; nt = no result shown. Compounds with a hit are over-represented: about 1.4% of the library has one in this group of screens.

SMILES	RN4220 kill	ugtP null kill	PfHsp40 rescue	PrP 5UTR inh	Yp Topo-I inh	BJeLR lethal
CCCCCCNC(=O)NC(C(=O)NCCCC1CN2C(=NCC2Cc2ccccc2)N1CCc1cccc(OC)c1)C(C)C (stereo not drawn)	-6	-5	nt	nt	nt	nt
COC(=O)C1=C(c2ccc(S(C)(=O)=O)cc2)CC2CCC1N2C(=O)NCc1ccccc1 (stereo not drawn)	4	2	nt	nt	nt	nt
CCCNC(=O)c1ccc2snnc2c1	1	1	0	-13	1	-8
c1ccc2c(-c3c[nH]c4ccccc34)c3ccccc3nc2c1	3	57	37*	-19	-1	11
CC(C)Cc1nc(SCc2cccnc2)c2c(=O)n(C)c(=O)n(C)c2n1	2	-4	33*	-12	6	-5
CCNc1ccc(Br)cc(C(=O)/C=C/c2ccc3c(c2)OCO3)c1=O	-5	-3	37*	-26	-7	-3
CCCOc1ccc(C2=CC(=O)C[C@H](c3ccc(OC)cc3)C2)cc1	nt	nt	1	-30	60*	nt
NC(=O)CSc1nc2c(c(=O)n1-c1ccccc1)C1(CCCCC1)Cc1ccccc1-2	-7	90*	0	-11	13	8
CCc1ccc(/C=C2\SC(=S)N(CCCC(=O)NCCCN3CCOCC3)C2=O)cc1	nt	nt	nt	nt	21	nt
CC(C(=O)N1CCc2ccccc21)N1CCN(c2cccc(C(F)(F)F)c2)CC1 (stereo not drawn)	-4	90*	-2	-4	1	-8
Cc1ccc(-n2c(/C=C/c3ccc4c(c3)OCO4)nc3ccccc3c2=O)cc1	nt	nt	nt	nt	nt	-3
FC(F)(F)c1cccc(NC(=S)NCC2COc3ccccc3O2)c1 (stereo not drawn)	54	83*	2	-19	7	12
O=C(/C=C/c1ccc(F)cc1)c1cc(Br)ccc1O	-1	2	13	-12	2	3
N[C@@H](Cc1c[nH]c2ccccc12)C(=O)O	nt	nt	nt	nt	nt	-7
CCCNC(=O)c1ccc2c(=O)c(O)c(-c3ccc(Cl)c([N+](=O)[O-])c3)[nH]c2c1	nt	nt	210*	-4	2	12
CC1CN(C(C)CO)C(=O)c2cccc(NC(=O)C3CC3)c2OC1CN(C)Cc1ccc(Cl)c(Cl)c1 (stereo not drawn)	2	20	nt	nt	nt	nt
O=P(Nc1ccccc1)(Nc1ccccc1)c1ccccc1	3	2	43*	-8	10	nt
O=C(N1CCN(c2cccc(Cl)c2)CC1)C1(S(=O)(=O)c2ccc(Cl)cc2)CC1	3	-14	83*	-89	9	-11
O=C(Nn1c(=O)[nH]c2ccsc2c1=O)c1ccccc1	98*	100*	-1	-1	6	5
Cc1cccc2sc(NNC(=O)c3ccc(S(=O)(=O)N4CC(C)CC(C)C4)cc3)nc12 (stereo not drawn)	14	-3	285*	30	17	19
NC(=O)c1oc2ccccc2c1NC(=O)c1nc2ccccc2s1	1	0	0	-69	-7	-12
O=C(O)c1ccc(C[n+]2c(-c3ccccc3)csc2Nc2ccccc2)cc1	5	10	-1	-14	19	3
Cc1ccccc1-c1nc(P(=O)(c2ccccc2)c2ccccc2)c(N2CCOCC2)o1	0	2	-1	-18	53*	-9
COC1=C(c2ccccc2)C(=O)c2ccccc2C1=O	57	57	224*	-30	-14	nt
CCCCCCCCCCCCN1C(CC(=O)O)c2cc(F)ccc2S1(=O)=O (stereo not drawn)	7	21	nt	nt	nt	nt
SMILES	RN4220 kill	ugtP null kill	PfHsp40 rescue	PrP 5UTR inh	Yp Topo-I inh	BJeLR lethal
CCOC(=O)N1C2=NC(C(=O)OC)=C(C(=O)OC)C3N(C)c4ccccc4[C@]23CC1C(=O)OC (stereo partly drawn)	8	2	nt	nt	nt	nt
CC(C)CC(NC(=O)c1nc[nH]c1C(=O)NC(c1ccccc1)c1ccccc1)C(=O)OCc1ccccc1 (stereo not drawn)	-7	-7	nt	nt	nt	nt
O=C1Nc2ccccc2/C1=C\C(=O)c1ccccc1	98*	98*	2	-19	-10	32
COc1cc(OC)c(NC(=O)C(=O)CC(=O)c2ccc(C)cc2C)cc1Cl	85*	69	1	10	-4	4
Cn1cnc(Sc2ncnc3nc[nH]c23)c1[N+](=O)[O-]	nt	nt	-1	-23	-4	54*
Nc1ccccc1O	9	-5	60*	-16	-17	nt
Cc1cccc(NC(=O)/C=C/c2ccc([N+](=O)[O-])s2)c1	40	29	-1	-45	-17	83*
Cc1ccc(SCCNC(=O)c2ccc([N+](=O)[O-])c(C)c2)cc1	2	2	6	-26	11	-1
C/C(=N\NC(=O)c1cc2ccccc2cc1O)c1ccc(C)o1	nt	nt	0	-28	-10	9
CC1CN(S(=O)(=O)c2cccc(C(=O)NCCCn3ccnc3)c2)CC(C)O1 (stereo not drawn)	5	3	-2	-27	3	-6
CC1(C)CC[C@]2(C(=O)O)CC[C@]3(C)C(=CC[C@@H]4[C@@]5(C)CC[C@H](O)C(C)(C)[C@@H]5CC[C@]43C)[C@@H]2C1	nt	nt	1	-7	13	nt
COc1ccc(NS(=O)(=O)c2ccc(O)c(NC(=O)c3cc4c(C)nn(-c5ccc(F)cc5)c4s3)c2)cc1	83	84*	2	-11	-16	-7
O=[N+]([O-])c1ccc(NC(=S)NCCc2ccc(Cl)cc2)cc1	101*	100*	0	-8	-24	-5
COC(=O)c1ccc2c(c1)C(C)(C)C(/C=C/c1ccc(OC)c(OC)c1OC)=[N+]2C	nt	nt	-1	-24	13	52*
CC(C)CC(NC(=O)c1nc[nH]c1C(=O)NC(CC(C)C)C(=O)OC(C)(C)C)C(=O)OC(C)(C)C (stereo not drawn)	-9	-2	nt	nt	nt	nt
CCC(C)(C)c1ccc(OCCCC[n+]2cccc(C)c2C)c(C(C)(C)CC)c1	101*	100*	45*	-3	0	57*
CC(=O)C1CCC2(O)C3CCC4=CC(=O)CCC4(C)C3CCC12C (stereo not drawn)	1	1	0	-15	-2	nt
CCC(C)(O)C(=O)NC1CCCN1C(=O)C=Cc1ccccc1 (stereo not drawn)	1	-4	nt	nt	nt	nt
COc1cccc2sc(N(CCCN(C)C)C(=O)c3ccc(S(=O)(=O)N4CCc5ccccc5C4)cc3)nc12	-1	7	-1	-5	-15	1
Cc1ccc(NC(=O)c2cc(N3C(=O)C=CC3=O)ccc2Cl)cc1C	12	12	294*	-10	-2	-7
Cc1cc(C)c2c(C)[nH]nc2n1	1	8	nt	nt	11	0
O=C(Cc1ccc(-c2ccccc2)cc1)NCc1ccccc1	-5	-2	0	24	2	64*
CCC(C)C(NC(=O)C1CCN(C(=O)C(NS(=O)(=O)c2ccc(C)cc2)C(C)C)CC1)C(=O)O (stereo not drawn)	2	-2	nt	nt	nt	nt
Oc1c(Cl)c(Cl)c(Cl)c(Cl)c1Cl	100*	100*	298*	-24	1	-10
COc1ccc(C2C3C(=O)N(C(C)(C)C)C(=O)C3[C@]3(CC(C)C)C(=O)N(c4ccccc4)C(=O)N23)cc1 (stereo partly drawn)	2	-1	nt	nt	nt	nt
